Reference: PubChem BioAssay (NCATS)
Results filed as inconclusive are left out. Unmarked numbers belong to inactive results. Calls come from the whole dose curve; as a rule, active = well fitted inhibition curve with a large enough effect; inconclusive = small, poorly fitted or top-dose-only effect; inactive = flat fitted curve, though single readings scatter.

assay: qHTS profiling for inhibitors of Plasmodium falciparum proliferation (AID 504749);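 note: 0% = DMSO vehicle and full inhibition = artemisinin control; nearly all actives have a fitted effect of over 60% in size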; conditions: P. falciparum in erythrocytes, SYBR Green DNA, 72 h; at 28.7 µM (top of the series); parasite line A
In short: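 In a 72 h erythrocytic culture (37 C, humidified, 5% CO2) at 2.5% hematocrit and 0.3% starting parasitemia, compounds were tested; SYBR Green I in detergent lysis buffer stained parasite DNA overnight.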

| Structure (SMILES) | activity, negative = inhibition |
| --- | --- |
| O=C(O)Cc1ccc(CCNS(=O)(=O)c2ccc(Cl)cc2)cc1 | 5.99% |
| NS(=O)(=O)c1ccc(NC(=O)CCC(=O)O)cc1 | 0.494% |
| C=CCSCC1Nc2cc(Cl)c(S(N)(=O)=O)cc2S(=O)(=O)N1 (stereo unspecified) | 8.77% |
| Cc1cccc(C)c1NC(=O)CC12CCCN1CCC2 | 2.82% |
| CC(=O)Nc1cccc(O)c1 | 7.02% |
| CNCc1ccccc1 | 11.1% |
| COc1ccc(C(=O)NCc2ccc(OCCN(C)C)cc2)cc1OC | -0.299% |
| C=CCNC(N)=S | 5.67% |
| NS(=O)(=O)c1cc(-c2nn[nH]n2)c(NCc2cccs2)cc1Cl | 0.998% |
| CCOc1ccc(C(=O)OCCN(CC)CC)cc1 | 11.5% |
| Cc1c(N(C)C)c(=O)n(-c2ccccc2)n1C | 13.7% |
| COC(=O)c1cccnc1 | 7.8% |
| Cc1ccc(S(=O)(=O)NC(=O)NC2CCCCCCC2)cc1 | 11.2% |
| CCCCCCCCCCCCCCCCC(C(=O)O)C(O)(CC(=O)O)C(=O)O (stereo unspecified) | 13.1% |
| Cn1c(=O)c2c(ncn2CCO)n(C)c1=O | 2.6% |
| CCCC(O)C(CC)CO (stereo unspecified) | 12.2% |
| CCCCCC(N)=O | 6.64% |

| Structure (SMILES) | activity, negative = inhibition |
| --- | --- |
| O=C(O)c1ccc[n+]([O-])c1 | -4.83% |
| CC(CSC(=O)c1ccccc1)C(=O)N1C[C@@H](Sc2ccccc2)C[C@H]1C(=O)O (stereo partly specified) | 13% |
| CCOc1cc(NC(C)=O)ccc1C(=O)OC | 4.89% |
| C[C@@H](N)C(=O)O | 26.2% |
| NC(=O)NS(=O)(=O)c1ccc(N)cc1 | -1.96% |
| O=C(O)c1ccccc1C(=O)Nc1ccc(S(=O)(=O)Nc2nccs2)cc1 | 16.3% |
| CC(=O)NS(=O)(=O)c1ccc(N)cc1 | 6.18% |
| O=C(O)Cn1c(C(=O)Nc2nc(-c3ccccc3Cl)cs2)cc2ccccc21 | 10.1% |
| CC(O)CCCCn1c(=O)c2c(ncn2C)n(C)c1=O (stereo unspecified) | 9.1% |
| CCCCCCCCCCCCCCCCN | 0.565% |
| CN1CCCN=C1COC(=O)C(O)(c1ccccc1)C1CCCCC1 (stereo unspecified) | 2.78% |
| NS(=O)(=O)c1ccc(C(=O)O)cc1 | 18.9% |
| Cn1c([N+](=O)[O-])cnc1COC(N)=O | 5.14% |
| O=C(O)c1ccccc1OP(=O)(O)O | 4.92% |
| c1ccc2[nH]ccc2c1 | 15.1% |
| O=C(OOC(=O)c1ccccc1)c1ccccc1 | -10.4% |

same assay, conditions: P. falciparum in erythrocytes, SYBR Green DNA, 72 h; at 28.7 µM (top of the series); parasite line B

| Structure (SMILES) | activity, negative = inhibition |
| --- | --- |
| O=C(O)Cc1ccc(CCNS(=O)(=O)c2ccc(Cl)cc2)cc1 | -5.95% |
| NS(=O)(=O)c1ccc(NC(=O)CCC(=O)O)cc1 | 7.64% |
| C=CCSCC1Nc2cc(Cl)c(S(N)(=O)=O)cc2S(=O)(=O)N1 (stereo unspecified) | 13.6% |
| Cc1cccc(C)c1NC(=O)CC12CCCN1CCC2 | 0.226% |
| CC(=O)Nc1cccc(O)c1 | 9.95% |
| CNCc1ccccc1 | 15.3% |
| COc1ccc(C(=O)NCc2ccc(OCCN(C)C)cc2)cc1OC | -0.981% |
| C=CCNC(N)=S | -1.15% |
| NS(=O)(=O)c1cc(-c2nn[nH]n2)c(NCc2cccs2)cc1Cl | 13.7% |
| CCOc1ccc(C(=O)OCCN(CC)CC)cc1 | 3.64% |
| Cc1c(N(C)C)c(=O)n(-c2ccccc2)n1C | 18.1% |
| COC(=O)c1cccnc1 | 16.6% |
| Cc1ccc(S(=O)(=O)NC(=O)NC2CCCCCCC2)cc1 | 10.7% |
| CCCCCCCCCCCCCCCCC(C(=O)O)C(O)(CC(=O)O)C(=O)O (stereo unspecified) | 1.49% |
| Cn1c(=O)c2c(ncn2CCO)n(C)c1=O | -3.88% |
| CCCC(O)C(CC)CO (stereo unspecified) | 6.77% |
| CCCCCC(N)=O | 8.74% |

| Structure (SMILES) | activity, negative = inhibition |
| --- | --- |
| O=C(O)c1ccc[n+]([O-])c1 | 10.2% |
| CC(CSC(=O)c1ccccc1)C(=O)N1C[C@@H](Sc2ccccc2)C[C@H]1C(=O)O (stereo partly specified) | 2.24% |
| CCOc1cc(NC(C)=O)ccc1C(=O)OC | 12.8% |
| C[C@@H](N)C(=O)O | 15.6% |
| NC(=O)NS(=O)(=O)c1ccc(N)cc1 | 15.9% |
| O=C(O)c1ccccc1C(=O)Nc1ccc(S(=O)(=O)Nc2nccs2)cc1 | 12.3% |
| CC(=O)NS(=O)(=O)c1ccc(N)cc1 | 10.5% |
| O=C(O)Cn1c(C(=O)Nc2nc(-c3ccccc3Cl)cs2)cc2ccccc21 | 5.81% |
| CC(O)CCCCn1c(=O)c2c(ncn2C)n(C)c1=O (stereo unspecified) | 4.96% |
| CCCCCCCCCCCCCCCCN | 3.84% |
| CN1CCCN=C1COC(=O)C(O)(c1ccccc1)C1CCCCC1 (stereo unspecified) | -4.74% |
| NS(=O)(=O)c1ccc(C(=O)O)cc1 | 11.1% |
| Cn1c([N+](=O)[O-])cnc1COC(N)=O | 3.75% |
| O=C(O)c1ccccc1OP(=O)(O)O | 6.75% |
| c1ccc2[nH]ccc2c1 | 19.4% |
| O=C(OOC(=O)c1ccccc1)c1ccccc1 | 7.71% |
